Compound activity (PubChem)
Pf apPOL inh: Pf-apPOL DNA polymerase inhibition; Recombinant Pf-apPOL, molecular beacon fluorescence, 1.5 h; inhibition, % at 10 µM; 210,000 compounds, 0.25% hits; AID 1794808
mHTT CaM bind: disrupts binding of mutant huntingtin to calmodulin; P42858; AlphaScreen His-mHTT/GST-CaM binding, luminescence; inhibition, % at 15 µM; 190,000 compounds, 3.6% hits
Numbers stand for hits; - = inactive; . = no result shown; ! = not confirmed by another sample. Shown is part of a subset that was picked to be rich in hits. Cut-off read from the data, not from the text of the source: active = inhibition above about 50%; inactive = the rest.

SMILES	Pf apPOL inh	mHTT CaM bind
CCn1c(=O)c(N2CCCC(C(=O)NCCCN3CCCCCC3)C2)nc2ccccc21 (centres undefined)	-	93.6
O=C(NCc1ccccc1)NCC(O)c1ccc(C(F)(F)F)cc1 (centres undefined)	-	-
CCSC1=NC(=O)/C(=C2\C=Cc3ccccc3N2CC)S1	-	-
CCC1=NN(C(=O)COc2ccc(Cl)c(C)c2)C(O)(C(F)(F)F)C1 (centres undefined)	-	94
CCOCC(=O)N1CCc2cn(CC)c3cccc(c23)C1	-	-
COCCCNC(=O)C1CCN(c2cncnc2N2CCN(C)CC2)CC1	-	-
OC(C#Cc1ccccc1)C#CC(O)(c1ccccc1)c1ccccc1 (centres undefined)	-	98.0
COc1cccc2c1OC(C)(C)N1N=C(c3cccs3)CC21 (centres undefined)	-	61
Cn1c(C(=O)N2CCCCC2)cc2c1CCN(Cc1cccc(F)c1)C2	-	-
Cc1ccnc(N2CCCC(C(=O)N3CCN(c4cc(Cl)ccc4C)CC3)C2)n1 (centres undefined)	-	90
COc1ccc(/C=C2\C(=O)N(c3ccccc3)N=C2c2ccc(OC)cc2)cc1	-	-
Cc1cc(C)cc(NS(=O)(=O)c2cc3c(s2)CCN(C(=O)C2CCC2)C3)c1	-	-
c1ccc(N=c2scc(-c3ccccc3)n2CCN2CCOCC2)cc1	-	-
COc1ccccc1NS(=O)(=O)c1ccc2[nH]c3c(c2c1)CCCC3	-	81
COC(CNC(=O)c1ccc(N2CCCCCC2)c([N+](=O)[O-])c1)OC	-	-
CCOc1ccc(C(=O)Nc2cccc(C)n2)cc1OCC	-	-
O=C(CC(c1ccccc1)c1ccccc1)N(Cc1ccsc1)Cc1ccccn1	-	-
O=C(Nc1c(Cl)cc(Cl)c2cccnc12)c1ccco1	-	-
COc1ccc(C2C(C#N)=C(N)Oc3n[nH]c(-c4ccccn4)c32)c(OC)c1OC (centres undefined)	-	-
CC(=O)c1cccc(NC(=O)c2csc3c2CCC(C)C3)c1 (centres undefined)	-	-
COc1cccc(C(=O)NCC(O)c2ccoc2)c1OC (centres undefined)	-	-
CSCC(C)(O)CNC(=O)CC1CCCC1 (centres undefined)	-	-
CCN1/C(=C/c2cccc[n+]2C)Sc2cc(NC(C)=O)ccc21	-	-
CCC[C@H]1[C@@H](OC(=O)NCCc2c[nH]c3ccccc23)CC[C@@]23CCCN2C(=O)CCC[C@@H]13	-	65
Cn1c(=O)n(C)c2cc(N=Cc3ccc(Br)c([N+](=O)[O-])c3)ccc21	-	-
SMILES	Pf apPOL inh	mHTT CaM bind
O=c1ccc(-c2noc(-c3ccc(C(F)(F)F)cc3)n2)c[nH]1	-	-
O=C(CSc1nnc(NC(=O)c2cccs2)s1)NCc1ccccc1Cl	-	-
Cc1nn2c(NCc3ccccn3)c3c(nc2c1-c1ccccc1)CCCC3	-	63
Cn1c(=O)c(O)c2c3c(c(Br)ccc31)C(=O)c1ccccc1-2	-	-
O=C(Cc1nc(-c2ccccn2)n[nH]1)Nc1cccc(F)c1	-	99.2
Cc1ccc(CN2CCc3nc(Nc4ccc5c(c4)OCCO5)ncc3C2)cc1	-	72.5
CCOc1ccccc1C(=O)n1cc(Cl)cn1	98!	-
Cc1cccc(CNC(=O)C2CCN(c3cc(=O)n(C)c(=O)n3C)CC2)c1	-	-
CN(C)S(=O)(=O)c1ccc(C(=O)Nc2sc3c(c2C#N)CC(C)(C)NC3(C)C)cc1	-	-
O=C(/C=C/c1cn(-c2ccccc2)nc1-c1cccnc1)c1cccs1	-	52
O=C(c1ccc(-c2cccnc2)nc1)N1CCN(c2ccc(Cl)cc2)CC1	-	-
O=C1NC(=Nc2ccc(F)cc2)S/C1=C/c1ccco1	-	68
O=C(c1ccc(N2CCc3ccccc32)c([N+](=O)[O-])c1)N1CCC2(CC1)OCCO2	-	77.0
CCN(CC)CC#CC1(O)CCCCC1	-	-
Cc1ccc(S(=O)(=O)N2C(=O)CSC2=Nc2ccccc2)cc1	-	-
COc1cccc(C=Nc2cc(C)cc(C)c2O)c1O	-	50
CC1=C(C(=O)NCCCN2CCN(c3cc(C)ccc3C)CC2)C2(CCCCC2)OC1=O	-	-
COc1c(C(=O)NC(C)(C)C)sc2cccc(F)c12	-	-
Cc1cccc(N2CC(C(=O)N(C)Cc3ccccc3)CC2=O)c1 (centres undefined)	-	-
Cc1ccnc(N2CCC(C(=O)N3CCN(c4cc(Cl)ccc4C)CC3)CC2)n1	-	88.5
Cc1ccnc(N2CCCC(C(=O)N3CCCCCC3)C2)n1 (centres undefined)	-	-
O=C1NN(c2ccc(Cl)c(Cl)c2)C(=O)/C1=C/c1ccc(-c2ccc3c(c2)COC3=O)o1	56	60
CC1(C)OC(=O)C(=Cc2ccc(-c3ccc([N+](=O)[O-])cc3)o2)C(=O)O1	-	-
Cc1sc(NC(=O)c2ccccc2)c(C(Nc2ccccn2)c2cccs2)c1C (centres undefined)	-	-
O=[N+]([O-])c1ccccc1OC1OC(CO)C(O)C(O)C1O (centres undefined)	-	-
SMILES	Pf apPOL inh	mHTT CaM bind
COc1cccc2sc(N3CCc4ccccc4C3)nc12	-	93
C=CCN1C(=O)CC(N2CCN(CC)CC2)C1=O (centres undefined)	-	-
O=C(NC1CCCC1)c1ccc(-c2cnc(N3CCCCC3)nc2)cc1	-	-
Cc1cccc(NC(=O)N2CCCC2c2ccccc2C)c1 (centres undefined)	-	-
CC1CCc2cc(F)cc3c(O)c(C(=O)NCCCN4CCOCC4)c(=O)n1c23 (centres undefined)	-	-
COCCN1C(=O)Cc2ccccc2C1C(=O)N1CCN(c2cccc(Cl)c2)CC1 (centres undefined)	-	67
O=C1C(Nc2ccc(Br)cc2)=C(n2nnc3ccccc32)C(=O)c2ccccc21	-	-
O[C@H]1C[C@H](c2ccccc2)N(CC2CCCCC2)C[C@@H]1n1cc(-c2ccc(F)cc2)nn1	-	55.0
CC(/C=C1\SC(=O)N(c2ccc(O)cc2)C1=O)=C\c1ccccc1	-	60
CC(C)(C)OC(=O)Cn1c2ccccc2c2cc(N)ccc21	-	73.2
O=C(CN1CCOCC1)N1N=C(c2ccc(F)cc2)CC1c1ccccc1F (centres undefined)	-	-
COCCN=C1Nc2ccccc2NC12CCCN(C(=O)Cc1c[nH]c3ccccc13)C2 (centres undefined)	-	-
Cc1ccc(CNC(=O)c2nc(-c3ccncc3)cs2)cc1	-	-
CC(=O)N(CCN1CCOCC1)c1nc2c(C)cc(Cl)cc2s1	-	-
O[C@@H]1C[C@H](c2ccc(Cl)cc2)N(CC2CCCCC2)C[C@H]1n1cc(C2CC2)nn1	-	-
COc1cccc(CN2CCc3c(cc(C(=O)Nc4ccccc4)n3C)C2)c1	-	59
Cc1ccc(C)c(CN2C(=O)NC3(CCN(C(=O)Cc4ccccc4Cl)CC3)C2=O)c1	-	-
CCn1cc2c(c1-c1ccccc1)c(=O)n(C)c(=O)n2C	-	-
COc1ccc(CNC(=O)Cc2ccccc2)cc1OC	-	-
O=C(Nc1ccc2c(c1)OCCO2)c1ccc(Br)cc1	-	96
CC(C)NC(=O)Cn1cccc1-c1nc(-c2ccccc2)cs1	-	-
COc1ccc(C2(CNC(=O)c3ccc(OC)c([N+](=O)[O-])c3)CCCC2)cc1OC	-	-
Cc1cc2c(c(=O)o1)C(c1cccs1)C(C#N)=C(N)O2 (centres undefined)	.	-
COc1ccc(C(=O)CSc2nnnn2-c2cccc(C)c2)cc1	-	-
Cc1[nH]nc(SCC(=O)Nc2cc(Br)ccc2O)c1[N+](=O)[O-]	-	52
SMILES	Pf apPOL inh	mHTT CaM bind
OC[C@@H]1[C@@H](c2ccccc2)C(c2ccccc2)=NN1c1ccccc1	-	-
Cc1cccnc1N(C(=O)c1ccccc1F)C(=O)c1ccccc1F	-	-
COc1cc(OC)c(NC(=O)c2cccnc2)cc1Cl	-	-
Brc1ccc2c(c1)NC(c1ccccc1)=NC(c1ccncc1)=N2	-	71
O=C1/C(=C/c2ccc(F)cc2F)Sc2ccccc21	-	-
CCC(CO)NCC(O)CN1c2ccccc2Sc2ccccc21 (centres undefined)	-	-
